# From PubChem BioAssay
# Giardia killer: kills Giardia lamblia. activity change, % at 7.66 µM, hits read low. AID 540267. Giardia lamblia trophozoite viability. 340,000 tested, 0.15% active; in the data active = activity change below about -80%; inconclusive = between about -30% and that limit;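 also: parasites exposed to compound for two days anaerobically before the ATP read; % is scaled to controls: 0 for no effect and ±100 for the full control effect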
#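 Giardia lamblia trophozoites (100 cells/well) were incubated with compounds for 48 h at 37 deg C under anaerobic conditions. Viability was read as ATP content by one-step luminescence after 15-30 min at room temperature.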
# IL-2 act: IL-2 activation. 360,000 tested, 0.065% active. AID 652025. IL-2 activation reporter assay, cell-based qHTS; stimulated with anti-CD3/CD4/CD28 beads; in transgenic mouse T cells. activation, % (series mostly up to about 46 µM); in the data active = activation above about 50%; inconclusive = mostly about 30% to 49%; also: 0% is about no effect
#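 Readout is EGFP and DsRed signal by fluorescent plate cytometry after 18 h at 37 degrees C. Transgenic mouse T cells (750/well) received compound for 60 min before bead stimulation (anti-CD3, anti-CD4, anti-CD28); memory T cells served as non-tolerant control.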
# RXFP1 ag: activates the human relaxin receptor RXFP1; Q9HBX9; HEK293T-RXFP1 cAMP TR-FRET, 30 min; response scale: percent of porcine relaxin response, buffer zero; Potency, µM (top dose mostly 57.5 µM), for the others: at the top dose activation, actives largely listed as activators; 370,000 tested, 0.3% active; AID 2676; also: potency is read from the fitted curve at half-maximal effect; % is scaled to controls: 0 for no effect and ±100 for the full control effect; nearly all actives have a fitted effect of over 60% in size
#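 Agonist response is measured as cAMP accumulation in an RXFP1-transfected HEK293T line under PDE4 inhibition. Values are scaled between buffer-only and 29 nM porcine relaxin, and EC50s come from standard Hill equation fits.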
# NPSR antagonist: antagonists of human neuropeptide S receptor cAMP signaling; CHO-NPSR cells, cAMP TR-FRET, antagonist mode; Potency, µM (doses to about 38.3 µM), for the others: top-dose activity change, negative = inhibition, actives largely listed as inhibitors; 220,000 tested, 1% active; AID 1461; also: potency is read from the fitted curve at half-maximal effect; % is scaled to controls: 0 for no effect and ±100 for the full control effect; nearly all actives have a fitted effect of over 50% in size
# Target sequence (Q6W5P4 whole entry, looked up): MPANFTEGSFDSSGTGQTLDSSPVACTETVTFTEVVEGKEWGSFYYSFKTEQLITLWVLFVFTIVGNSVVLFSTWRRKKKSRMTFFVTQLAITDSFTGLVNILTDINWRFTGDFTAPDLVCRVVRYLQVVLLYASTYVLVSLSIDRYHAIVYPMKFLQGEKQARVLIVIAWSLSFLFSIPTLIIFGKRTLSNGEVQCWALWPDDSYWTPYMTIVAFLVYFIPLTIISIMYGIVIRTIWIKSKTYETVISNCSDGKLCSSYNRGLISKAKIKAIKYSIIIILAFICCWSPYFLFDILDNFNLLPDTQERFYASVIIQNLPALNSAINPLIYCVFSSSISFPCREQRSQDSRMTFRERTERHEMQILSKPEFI
# BRCA1 expr act: activators of BRCA1 expression; MCF7-BRCA1-FFLuc reporter, luminescence, 48 h; response scale: scaled: vehicle 0%, 10 µM genistein 100%; Potency, µM (highest dose often 46.1 µM), for the others: top-dose activation, actives largely listed as activators; 380,000 tested, 1.1% active; also: potency is read from the fitted curve at half-maximal effect; nearly all actives have a fitted effect of over 80% in size
#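 Cells: MCF7-BRCA1-FFLuc, 2000/well. Exposure: 48 h, 37 °C, 5% CO2. Read: luminescence, 15 min post-substrate. Controls: genistein 10 microM (maximal activation), DMSO (neutral).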
# RXFP1 antagonist: RXFP1 (human) relaxin receptor antagonism; Q9HBX9; HEK293-RXFP1, relaxin-stimulated cAMP HTRF, 30 min; hits give low values; activity change, negative = inhibition, % at 57.5 µM; 350,000 tested, 0.59% active; AID 1259400;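 active = activity change of -60% or lower, but not beyond a set lower limit; inconclusive = change between -60% and -40%, or beyond the set limit; inactive = change above -40%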; also: % is scaled to controls: 0 for no effect and ±100 for the full control effect
# An asterisk follows results filed as active; ? = inconclusive; nt = not tested or not shown; [ ] = dose if it differs, or a comment. An excerpt weighted towards active compounds, which were near 1.9% of everything screened. Unless noted, calls follow the shape of the dose curve; as a rule, active = well fitted curve in the direction sought with a large enough effect; inconclusive = small, poorly fitted or top-dose-only effect, or another doubt; inactive = no such curve, though single readings can be large; an effect the other way counts as inactive or inconclusive.
SMILES,Giardia killer,IL-2 act,RXFP1 ag,NPSR antagonist,BRCA1 expr act,RXFP1 antagonist
O=C(Nc1ccc(Cl)cc1)c1ccc(OCC2CCCO2)cc1 (stereo not given),-10.5,-3.3,1.0%,15.2%,4.47µM*,2.6
O=C(Nc1cccc(Cl)c1N1CCOCC1)c1ccc([N+](=O)[O-])o1,-85.8*,2.1,0.0%,5.8%,-4.6%,2.6
CCOC(=O)c1c(NC(=S)N2CCCCC2)sc2c1CCN(C(=O)OCC)C2,7.4,-1.0,7.5%,?,-77.3%,-16.2
On1onc2c3cc(-c4ccccc4)nc3ccc21,0.0,-0.5,0.8%,12.6µM*,-69.8%,-33.3
Cn1ncc2c(NCc3ccco3)ncnc21,nt,nt,nt,nt,16.3%,nt
O=C(N/N=C/c1ccccn1)NC12CC3CC(CC(C3)C1)C2,7.1,0.6,0.1%,-48.8%,3.98µM*,-3.5
CC(C)(C)c1nnc(NC(=O)c2ccc3c(c2)OCO3)s1,-4.8,-1.3,3.7%,nt,?,13.8
C/C(=N/OCC(=O)Nc1ccc(C)cc1C)c1cccs1,-10.4,-0.8,2.0%,-17.0%[46.1 µM],-16.0%,-5.3
COc1cccc(N2CCN(c3ncnc4c3[nH]c3ccccc34)CC2C)c1 (stereo not given),nt,nt,0.1%,10µM*,nt,nt
O=[N+]([O-])c1ccc(Cl)c(S(=O)(=O)/N=C(/c2ccccc2)N2CCOCC2)c1,-20.4,-1.0,-1.2%,1.3%,-1.7%,-60.8*
CC(C)(C)c1ccc(-c2cn(-c3ccc(Br)cc3)c3[n+]2CCCS3)cc1,29.4,-3.5,0.0%,10µM*,-81.9%,-13.2
O=C1/C(=C/C=C/c2ccccc2)Oc2c1ccc(O)c2CN1CCN(CCO)CC1,-19.3,0.4,10.0%,-52.6%,1.1%,-4.5
CS(=O)(=O)N1CCN(/[N+]([O-])=N/Oc2ccc([N+](=O)[O-])cc2[N+](=O)[O-])CC1 (tested in a mixture with another compound),nt,nt,nt,nt,20.6%,nt
Cc1ccc(C(=O)NCC(=O)OCC(=O)c2ccc3ccccc3c2)cc1,-20.8,nt,nt,nt,-4.5%,nt
CCCOc1ccc(C2C(=O)N(C3CCCCCC3)CC(=O)N2C(C)C)cc1OC (stereo not given),nt,nt,-0.4%,nt,nt,14.5
CC[n+]1c(/C=C/N(C)c2ccccc2)n(-c2ccccc2)c2ccc(-c3nc4ccccc4s3)cc21,-3.6,-0.7,4.4%,nt,-87.0%,-60.5*
O=C(NCCCc1ccccc1)c1ccc(F)cc1,5.9,0.6,0.7%,nt,7.08µM*,-9.1
O=C(Nc1ccccc1)c1ccc(-n2nncc2-c2ccccc2)cc1,-25.8,nt,nt,nt,15.3%,nt
O=C(NC(=S)Nc1cccc([N+](=O)[O-])c1)c1ccccc1,9.0,1.7,4.4%,-4.9%,11.2µM*,6.8
COc1ccc(C(=O)NCCCN2CCN(CCCNC(=O)c3ccc(OC)c(OC)c3)CC2)cc1OC,-1.1,-0.2,0.2%,nt,7.4%,-74.5*
Cc1ccc(NC(=O)CN2C(=O)S/C(=C/c3ccc(O)c([N+](=O)[O-])c3)C2=O)cc1C,-82.0*,-0.4,0.0%,?,-6.4%,-62.5*
O=C(CNC(=O)c1ccccc1)OCC(=O)c1ccc2ccccc2c1,7.2,nt,nt,nt,3.6%,nt
Cc1cccc(C(=O)Nc2nc3c(s2)CCCC3)c1,nt,nt,1.9%,nt,nt,-86.9*
CCOC(=O)CC(NC(=O)c1cc2cccc(OC)c2oc1=O)c1ccc(OC)cc1 (stereo not given),28.1,0.6,-0.9%,nt,12.6µM*,6.1
O=C1c2ccccc2C(=O)c2c(NCCCN(CCO)CCO)cccc21,9.0,-0.8,-0.1%,12.6µM*,-50.8%,-20.0
SMILES,Giardia killer,IL-2 act,RXFP1 ag,NPSR antagonist,BRCA1 expr act,RXFP1 antagonist
CCc1cc2c(=O)n(-c3ccccc3)cnc2s1,17.8,1.4,1.8%,-3.3%[46.1 µM],17.8µM*,-15.2
Cc1cc(OC(C)C(=O)N(Cc2ccco2)Cc2ccco2)cc(C)c1Cl (stereo not given),nt,nt,-0.2%,nt,nt,-88.4*
O=C(NC1CCCCCC1)C1CCN(C(=O)N2CCOc3ccccc32)CC1,nt,nt,-2.6%,nt,nt,-11.4
O=C(NCCCCNC(=O)c1ccc(F)cc1)c1ccc(F)cc1,0.4,-0.2,-1.4%,nt,-16.8%,3.6
COc1ccc(N2C(=O)CCSC23C(=O)N(Cc2ccc(F)cc2)c2ccccc23)cc1Cl (stereo not given),nt,nt,-0.1%,nt,nt,?
c1csc(-c2nc(N3CCCCC3)no2)c1,6.9,0.4,2.6%,nt,6.31µM*,-10.2
O=C(/C=C/c1ccc([N+](=O)[O-])s1)N1CCCC1,-86.9*,-0.1,6.2%,-20.6%,-83.3%,3.9
COC(=O)c1ccc(Cn2cc(C(F)(F)F)ccc2=O)cc1,3.5,-1.8,2.1%,-1.6%,-16.9%,-5.1
O=C(NCC(c1ccc(F)cc1)N1CCOCC1)c1ccc([N+](=O)[O-])o1 (stereo not given),-100.9*,-2.5,nt,nt,-86.0%,1.9
COc1cc(C2c3c(-c4ccccc4O)n[nH]c3C(=O)N2CCO)ccc1OCc1ccccc1 (stereo not given),nt,nt,0.3%,nt,nt,-5.9
Cc1ccc(NC(=O)Nc2ccc(Cl)c(Cl)c2)nc1,-3.2,-6.0,2.3%,nt,?,-2.1
CSc1ccccc1-c1nc(-c2ccncc2)no1,-1.1,-3.1,10.2%,nt,3.16µM*,-17.3
Cc1cnc(C(=O)OCC(=O)Nc2ccc(OCc3ccccc3)cc2)cn1,14.7,-3.7,1.1%,nt,10µM*,-17.0
COc1ccccc1C1(O)CCN(CC(=O)Nc2nc(-c3ccccc3)cs2)CC1,-15.9,-3.6,-0.7%,-4.8%,-37.8%,-76.4*
Cc1ccc(Cl)cc1NC(=O)Cn1cc(S(=O)(=O)Cc2ccccc2Cl)c2ccccc21,nt,nt,1.3%,nt,nt,-26.4
CC(NC(=O)c1ccco1)C(=O)Nc1nccs1 (stereo not given),-5.4,-1.8,nt,nt,-7.9%,-10.1
Cc1cccc2cc(CN(Cc3ccccc3)Cc3nnnn3Cc3ccccc3)c(=O)[nH]c12,-24.1,nt,nt,nt,4.0%,nt
O=C(CCSc1ccc(Cl)cc1)N1CCCCCC1,3.1,-0.7,1.0%,-12.3%[46.1 µM],12.6µM*,-8.9
Cc1ccc(CN2CCN(CC(=O)NCc3ccccc3)CC2)cc1,10.0,-3.6,0.6%,nt,-2.8%,-98.8*
O=C(C1CCCCC1)N1CC(=O)N2CCCc3ccccc3C2C1 (stereo not given),nt,nt,nt,nt,nt,-18.3
Cc1cccc(NC(=O)CSc2nnc(-c3ccccc3C)o2)c1,16.8,2.1,-0.5%,-18.7%[46.1 µM],12.6µM*,-6.9
Cc1ccc(OCCSc2nc3ccccc3n2CC(=O)N2CCCCC2)c(C)c1,nt,nt,-2.0%,nt,-4.6%,nt
CC(=O)Nc1ccc(NC(=O)COC(=O)c2ccccc2OCc2cccc(Br)c2)cc1,nt,nt,nt,nt,11.8%,nt
CC(C)(C)C(=O)Nc1ccc(NC(=O)c2ccco2)nc1,-94.0*,-2.6,0.5%,nt,-101.3%,15.2
Clc1ccc(/C=N/N2CCN(Cc3ccccc3)CC2)cc1,-5.4,1.0,-0.5%,nt,32.3%,0.2
O=C(O)c1cccc(NC(=S)NC(NC(=O)c2cccc([N+](=O)[O-])c2)C(Cl)(Cl)Cl)c1 (stereo not given),-15.3,-0.6,4.0%,-3.6%,18.7%,4.4
CN(C)c1ccc(-n2cccc2/C=C/[N+](=O)[O-])cc1,9.1,-5.1,0.1%,7.94µM*,-87.9%,-82.8*
Clc1ccccc1/C=N/NC1=Nc2cccc3cccc1c23,-2.7,243.8*,0.5%,-38.7%,-23.6%,-11.8
